An excerpt weighted towards active compounds, which were near 5.2% of everything screened.
Tau fibril FP: blocks human tau fibril formation measured by polarization; P10636; K18 P301L tau heparin fibrillization, Alexa594 FP, 6 h; Potency, µM (top dose mostly 57.7 µM), without a hit: top-dose activity, negative = inhibition, actives largely listed as inhibitors; actives 0.39% (n = 280,000); AID 1468; also: potency is read from the fitted curve at half-maximal effect; nearly all actives have a fitted effect of over 55% in size
Target sequence (P10636 561-689 P618L limits assumed): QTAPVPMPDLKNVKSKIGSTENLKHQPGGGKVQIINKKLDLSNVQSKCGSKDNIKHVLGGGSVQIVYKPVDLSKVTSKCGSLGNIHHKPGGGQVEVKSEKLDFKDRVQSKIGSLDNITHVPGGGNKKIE
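Steps: dispense K18 P301L tau (15 uM plus 0.24 uM Alexa 594 tracer, final) in pH 7 sodium acetate; add compound; add heparin (20 uM final); incubate 6 hr, 37 C; add ThT (30 uM final); after 1 hr ambient, read FP.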
FBPA coupling cs: coupling enzyme interference in Giardia aldolase counter-screen; coupling enzyme system counterscreen, AmpLite Red fluorescence; activity change, negative = inhibition, % at 58.2 µM, hits read low; actives 0.67% (n = 290,000); in the data active = activity change below about -30%
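Counterscreen of the coupled detection system alone, without aldolase: glyceraldehyde-3-phosphate coupling enzymes plus AmpLite Red readout. Compounds at 57.5 uM final, 10 min RT preincubation, 20 min RT reaction, fluorescence 525/598 nm.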
Tau fluor cs: counter-screen for tau fibril formation inhibitors; actives 0.93% (n = 280,000); Potency, µM (series often up to 57.7 µM), without a hit: at the top dose activity change, negative = decrease; tau K18 P301L Alexa594 fluorescence, heparin fibrillization; also: potency is read from the fitted curve at half-maximal effect; nearly all actives have a fitted effect of over 55% in size
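Human K18 P301L tau (15 uM unlabeled plus 0.24 uM Alexa 594-labeled, final) in 100 mM sodium acetate pH 7 was mixed with compound and 20 uM heparin and incubated 6 hr at 37 C.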
Sfp PPTase inh: inhibitors of Bacillus subtilis Sfp phosphopantetheinyl transferase. Q9F4F7. actives 3.5% (n = 310,000). Potency, µM, for inactives: largest response in the series, negative = inhibition, actives largely listed as inhibitors. Biochemical Sfp PPTase activity, qHTS;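 also: the enzyme is Sfp with the accession as filed and its product quenches rhodamine fluorescence; potency is read from the fitted curve at half-maximal effect; 0% = enzyme reaction without inhibitor and -100% = no enzyme wells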
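Buffer: 50 mM Hepes-Na pH 7.6, 10 mM MgCl2, 0.01% Nonidet P-40, 0.01% BSA. Enzyme 15 nM, pre-exposed to compound 15 min; substrates then added and fluorescence change tracked over 30 min.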
Tau ThT inhib: inhibitors of human tau fibril formation, thioflavin T binding. P10636. actives 2.1% (n = 270,000). recombinant tau K18 P301L, heparin-induced fibrillization, ThT fluorescence. AID 1460. Potency, µM (doses to about 57.4 µM), for the others: top-dose activity, negative = inhibition, usual class: inhibitors; also: potency is read from the fitted curve at half-maximal effect; nearly all actives have a fitted effect of over 55% in size
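Fibril formation assay: tau K18 P301L at 15 uM with trace Alexa 594 label, heparin inducer 20 uM, pH 7 sodium acetate buffer, 37 C for 6 hr; endpoint ThT signal.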
Numbers without * were called inactive; ? = inconclusive; . = no result given; [ ] = remark or other dose. Unless noted, calls follow the shape of the dose curve; as a rule, active = well fitted curve in the direction sought with a large enough effect; inconclusive = small, poorly fitted or top-dose-only effect, or another doubt; inactive = no such curve, though single readings can be large; an effect the other way counts as inactive or inconclusive. Unless noted, % is scaled to controls: 0 for no effect and ±100 for the full control effect.

SMILES	Tau fibril FP	FBPA coupling cs	Tau fluor cs	Sfp PPTase inh	Tau ThT inhib
CCSc1ncc(Cl)c(C(=O)N(Cc2ccc(N(C)C)cc2)Cc2ccco2)n1	5.6%	.	?	.	?
N#CCCN1CCN(C(=S)c2ccc(-c3ccc(Cl)c(Cl)c3)o2)CC1	10.7%	-3.2	-23.7%	50.1µM*	?
CCCCNC(=O)C1C2C=CC(C2)C1C(=O)O (stereo not drawn)	-4.9%	2.6	-1.6%	-6.3%	2.7%
COc1cccc(NC(=O)/C=C\c2ccc(Cl)cc2)c1	?	-8.8	?	3.5%	8.1%
CCOC(=O)c1c(C)n(CCNC(C)=O)c2ccc(O)cc12	7.4%	0.7	-1.5%	8.0%	-0.9%
CCCC(c1nnnn1CCOC)N(Cc1cc2cc(C)c(C)cc2[nH]c1=O)CC1CCCO1 (stereo not drawn)	0.5%	-41.4*	-1.3%	10µM*	-7.2%
O=C(N/N=C/c1ccc(Br)cc1)c1cc[n+]([O-])cc1	.	0.9	.	-7.2%	.
CN(C(=O)Cn1nc(Cc2cccnc2)c2ccccc2c1=O)c1cccc(C(F)(F)F)c1	-2.1%	.	-10.7%	.	-0.7%
CCN1CCN(CCNC(=O)c2ccc(/C=C3/Sc4ccccc4N(Cc4cccc(Cl)c4)C3=O)cc2)CC1	?	2.7	-22.2%	50.1µM*	?
Cc1cc(C(F)(F)F)nn1-c1nc(-c2ccccc2)cc(C(F)(F)F)n1	?	.	-13.9%	.	1.1%
CC(=O)c1ccc(NC(=O)Cn2nc(C(F)(F)F)c3c2CCC3)cc1	1.6%	.	-13.3%	.	?
O=C(c1cnc2cc(-c3ccccc3)nn2c1)c1cc([N+](=O)[O-])ccc1O	5.1%	.	-17.6%	.	?
COc1ccccc1C(=O)Nc1sc(Nc2ccccc2)nc1C(N)=O	?	.	7.08µM*[quencher]	.	3.16µM*
COc1ccc(Nc2ccc3cc(S(=O)(=O)N4CCCC4)ccc3n2)cc1Cl	6.6%	.	2.82µM*[quencher]	.	?
O=C(c1ccco1)c1coc2c1cc(O)c1ccccc12	-0.7%	-31.0*	?	-7.8%	3.55µM*
O=C(c1ccc2c(c1)N(Cc1ccccc1)CCS2)N1CCCCC1	5.8%	7.4	-15.9%	39.8µM*	?
CC1CCN(c2cc(N3CCOCC3)c([N+](=O)[O-])cc2F)CC1	2.9%	-0.8	?	-5.7%	?
CC1=C(c2ccc(C)c(C)c2)S(=O)(=O)N=C1N1CCC(C(=O)NCCc2ccc(Cl)cc2)CC1	-6.5%	.	-15.2%	.	?
O=c1cc2c(=O)oc3cc(O)c(O)oc3c2c(O)c1O	?	-12.1	-28.6%	5.01µM*	4.47µM*
O=C1C2=CC[C@@H]3C(=O)N(c4ccc(F)cc4F)C(=O)[C@H]3[C@H]2[C@H](O)[C@H]2O[C@H]12	?	-0.1	-18.7%[11.6 µM]	-10.1%	4.47µM*
CCOc1ccc(/C=C/c2nc3ccccc3n2S(=O)(=O)c2ccc(Br)cc2)cc1	?	.	-25.3%	.	-17.3%
O=C(Cn1ccc2cc(S(=O)(=O)N3CCCCC3)ccc21)NCCc1ccccc1Cl	-8.9%	.	-25.5%	.	-2.5%
O=C(/C=C/c1cccc(O)c1)c1ccc(N2CCOCC2)cc1	-5.8%	-2.9	?	-2.9%	3.55µM*
COc1ccc2c(c1)-c1nc(/N=C/c3cccc(OC)c3O)sc1CC2	-1.5%	6.3	2.7%	-1.5%	6.4%
COc1cc(/C=C2/C(=O)NN(c3cccc(C)c3)C2=O)ccc1OC(=O)c1ccco1	?	13.8	?	44.7µM*	?
SMILES	Tau fibril FP	FBPA coupling cs	Tau fluor cs	Sfp PPTase inh	Tau ThT inhib
COc1ccc(Nc2nc3ccc(OC)cc3s2)cc1	-9.2%	-2.7	14.1µM*[quencher]	-9.7%	12.6µM*
O=S(=O)(Nc1nc2c(s1)CCCC2)c1ccc2ccccc2c1	-2.9%	7.2	-25.6%	14.7%	-10.4%
Cc1ccc(C(C)C)cc1NC(=O)Nc1ccc([N+](=O)[O-])cc1	31.6µM*	-4.8	7.94µM*[quencher]	20.7%	?
CC(=O)Nc1ccc(NC(=O)C2CCN(S(=O)(=O)c3ccc4c(c3)CCCC(=O)N4)CC2)cc1	-11.5%	.	-11.1%	.	-11.4%
O=C(/C=C/c1cn(CC(O)CN2CCCCCC2)c2ccccc12)c1ccc(Br)cc1 (stereo not drawn)	-12.2%	.	?	.	22.4µM*
CC(c1ccccc1)C1CC(=O)N(CC(=O)O)C1=O (stereo not drawn)	-2.6%	4.5	2.0%	13.4%	0.0%
CC[C@]1(O)CC2CN(CCc3c([nH]c4ccccc34)[C@@](C(=O)OC)(c3cc4c(cc3OC)N(C)[C@H]3[C@@](O)(C(=O)OC)[C@H](OC(C)=O)[C@]5(CC)C=CCN6CC[C@]43[C@@H]65)C2)C1 (stereo partly drawn)	.	.	.	-26.8%	.
Oc1[nH]c2ccccc2c1N=Nc1ccccc1	-5.1%	0.3	?	-12.7%	?
O=c1c(N2CCN(c3cccc(C(F)(F)F)c3)CC2)csc2ccc(Cl)cc12	4.0%	.	-19.2%	.	15.8µM*
CN(C)c1ccc(N=Cc2nc(-c3ccccc3)oc2O)cc1	-8.7%	0.2	?	-2.4%	2.24µM*
CCOc1ccc(-c2cc(C(=O)NCCc3ccccc3)c3c(-c4ccc(C)cc4)[nH]nc3n2)cc1	-10.9%	.	-16.7%	.	-4.9%
N#CC1=C2SCN(C3CCCCC3)CN2C(=O)CC1c1ccc(Br)cc1 (stereo not drawn)	?	.	-27.6%	.	?
CN(CCNC(=O)CCNC(=O)Cn1ccc2ccccc2c1=O)Cc1ccccc1	22.4µM*	1.4	15.8µM*[quencher]	14.5%	-12.7%
COc1ccc(C(=O)Cc2nnc(C)s2)c(OC)c1	-6.3%	-33.7*	-9.2%	?	?
CCCCCCCCCCCCCCCCCCCCCC(=O)Nc1ccn([C@@H]2O[C@H](CO)[C@@H](O)[C@@H]2O)c(=O)n1	.	.	.	12.4%	.
CN(C)c1ccc(NC(=O)Cn2c(SCc3ccc(F)cc3)nc3cccnc32)cc1	9.8%	.	-6.7%	.	-3.4%
CCOC(=O)C1=C(C)N=c2s/c(=C/c3cccc([N+](=O)[O-])c3O)c(=O)n2C1c1ccc(OC)cc1OC (stereo not drawn)	.	3.0	.	50.1µM*	.
COC(=O)N/N=C/c1cn(CCOc2ccccc2)c2ccccc12	?	-1.0	?	1.0%	?
CCOC(=O)N1CCN(CCC(=O)c2ccc(OC)cc2)CC1	19.6%	-0.5	8.5%	-2.3%	?
CCn1c(O)c(N=Nc2ccc3ccccc3n2)c2ccccc21	2.1%	-4.2	-18.3%	22.4µM*	3.98µM*
O=[N+]([O-])c1nn(-c2ccc3c(c2)OCCO3)n(O)c1=Nc1ccccc1	2.9%	4.0	0.4%	0.7%	4.1%
COc1ccc(S(=O)(=O)Nc2cc3c(cc2NCc2ccccc2)n(C)c(=O)n3C)cc1	-12.7%	.	?	.	?
Cc1cccc(Nc2nnc(-n3nc(C)cc3C)c3ccccc23)c1	-10.3%	.	-28.9%	.	-19.9%
CCCCOC(=O)C(C)Nc1n[nH]c(=O)[nH]c1=O (stereo not drawn)	1.0%	0.3	-1.2%	-11.2%	-0.8%
Oc1ccc(/C=N/Nc2cccc3cccnc23)c(O)c1	8.7%	-2.8	7.94µM*[quencher]	?	6.31µM*
CCc1cccc2nc3c(c([Si](CC)(CC)CC)c12)Cn1c-3cccc1=O	-13.5%	-0.5	-25.2%	79.4µM*	?
CCc1nc(SCC(=O)c2cccs2)c2oc3ccccc3c2n1	-7.5%	2.9	-25.3%	35.5µM*	-21.9%

Screens as filed in PubChem BioAssay.
